According to the supplement of paper PMC10849652:
Of roughly 8,800 targets only a part is listed; those with a hit were picked by preference. About 0.5% of all pairs of compound and target were hits. A number with no mark means an inactive call.

Tests used:
Assay in all cases: log2 fold change, soluble protein after heating vs DMSO (PISA); higher = thermal stabilisation; K562 lysate, 10 uM; active = over 0.2 and 3.5 SD of the protein, either way, in both replicates (recomputed)
[1] = compound: CC(=O)c1cnc2ccc(-c3cc(Cl)c(O)c(Cl)c3)nc2c1N[C@H]1CC[C@H](CN(C)C)CC1
Outline: (§1)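 The values are log-two fold changes in thermal stability compared with solvent controls and come from duplicates. They were obtained by TMTpro 16plex LC-MS/MS, with channel sums equalised, on the supernatant after 21,000xg for 90 min. That supernatant came from crude K562 extract at 1 mg/mL protein treated with 10 μM compound for 30 min, heated for 3 min across 48°C-58°C, pooled and brought to 0.5% NP-40 at 4°C.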

[2] = compound: CC(C)C1=C2N=C(C=C(N2N=C1)NCC3=CC=CC=C3)NCCCCCCN
Outline: as §1

[3] = compound: CC1=C(C2=C(C=C1)C(=O)C3=CC=CC=C3N2CCCN)C
Outline: as §1

[4] = compound: CC1=C(C=C(C=C1)NC(=O)C2=CC(=CC=C2)C(C)(C)C#N)NC3=CC4=C(C=C3)N=CN(C4=O)C
Outline: as §1

[5] = compound: CC1=CC=C(C=C1)SC2=C3C=C(SC3=CN=C2)C(=O)N
Outline: as §1

[6] = compound: CC(C)(C)Cn1c(N)nc2ccc(-c3[nH]c(C(C)(C)C)nc3-c3ccc(F)cc3)nc21 [ralimetinib]
Outline: as §1

[7] = compound: CC(C)(O)CC(=O)NCCn1ccc2ncnc(Nc3ccc(Oc4cccc(C(F)(F)F)c4)c(Cl)c3)c21
Outline: as §1

[8] = compound: CC1=C(C(CC(=O)N1)C2=CC=C(C=C2)C(F)(F)F)C(=O)NC3=C(C=C4C(=C3)C=NN4)F
Outline: as §1

[9] = compound: CC1=C(C=C(C=C1)NC(=O)C2=CC(=CC=C2)N(C)C)NC(=O)C3=CC=C(C=C3)O
Outline: as §1

UniProt Q8WXC6, sequence (Q8WXC6 whole entry, looked up): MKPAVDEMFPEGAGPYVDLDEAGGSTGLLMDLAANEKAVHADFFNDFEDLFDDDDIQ
UniProt Q99715, sequence (Q99715 whole entry, looked up): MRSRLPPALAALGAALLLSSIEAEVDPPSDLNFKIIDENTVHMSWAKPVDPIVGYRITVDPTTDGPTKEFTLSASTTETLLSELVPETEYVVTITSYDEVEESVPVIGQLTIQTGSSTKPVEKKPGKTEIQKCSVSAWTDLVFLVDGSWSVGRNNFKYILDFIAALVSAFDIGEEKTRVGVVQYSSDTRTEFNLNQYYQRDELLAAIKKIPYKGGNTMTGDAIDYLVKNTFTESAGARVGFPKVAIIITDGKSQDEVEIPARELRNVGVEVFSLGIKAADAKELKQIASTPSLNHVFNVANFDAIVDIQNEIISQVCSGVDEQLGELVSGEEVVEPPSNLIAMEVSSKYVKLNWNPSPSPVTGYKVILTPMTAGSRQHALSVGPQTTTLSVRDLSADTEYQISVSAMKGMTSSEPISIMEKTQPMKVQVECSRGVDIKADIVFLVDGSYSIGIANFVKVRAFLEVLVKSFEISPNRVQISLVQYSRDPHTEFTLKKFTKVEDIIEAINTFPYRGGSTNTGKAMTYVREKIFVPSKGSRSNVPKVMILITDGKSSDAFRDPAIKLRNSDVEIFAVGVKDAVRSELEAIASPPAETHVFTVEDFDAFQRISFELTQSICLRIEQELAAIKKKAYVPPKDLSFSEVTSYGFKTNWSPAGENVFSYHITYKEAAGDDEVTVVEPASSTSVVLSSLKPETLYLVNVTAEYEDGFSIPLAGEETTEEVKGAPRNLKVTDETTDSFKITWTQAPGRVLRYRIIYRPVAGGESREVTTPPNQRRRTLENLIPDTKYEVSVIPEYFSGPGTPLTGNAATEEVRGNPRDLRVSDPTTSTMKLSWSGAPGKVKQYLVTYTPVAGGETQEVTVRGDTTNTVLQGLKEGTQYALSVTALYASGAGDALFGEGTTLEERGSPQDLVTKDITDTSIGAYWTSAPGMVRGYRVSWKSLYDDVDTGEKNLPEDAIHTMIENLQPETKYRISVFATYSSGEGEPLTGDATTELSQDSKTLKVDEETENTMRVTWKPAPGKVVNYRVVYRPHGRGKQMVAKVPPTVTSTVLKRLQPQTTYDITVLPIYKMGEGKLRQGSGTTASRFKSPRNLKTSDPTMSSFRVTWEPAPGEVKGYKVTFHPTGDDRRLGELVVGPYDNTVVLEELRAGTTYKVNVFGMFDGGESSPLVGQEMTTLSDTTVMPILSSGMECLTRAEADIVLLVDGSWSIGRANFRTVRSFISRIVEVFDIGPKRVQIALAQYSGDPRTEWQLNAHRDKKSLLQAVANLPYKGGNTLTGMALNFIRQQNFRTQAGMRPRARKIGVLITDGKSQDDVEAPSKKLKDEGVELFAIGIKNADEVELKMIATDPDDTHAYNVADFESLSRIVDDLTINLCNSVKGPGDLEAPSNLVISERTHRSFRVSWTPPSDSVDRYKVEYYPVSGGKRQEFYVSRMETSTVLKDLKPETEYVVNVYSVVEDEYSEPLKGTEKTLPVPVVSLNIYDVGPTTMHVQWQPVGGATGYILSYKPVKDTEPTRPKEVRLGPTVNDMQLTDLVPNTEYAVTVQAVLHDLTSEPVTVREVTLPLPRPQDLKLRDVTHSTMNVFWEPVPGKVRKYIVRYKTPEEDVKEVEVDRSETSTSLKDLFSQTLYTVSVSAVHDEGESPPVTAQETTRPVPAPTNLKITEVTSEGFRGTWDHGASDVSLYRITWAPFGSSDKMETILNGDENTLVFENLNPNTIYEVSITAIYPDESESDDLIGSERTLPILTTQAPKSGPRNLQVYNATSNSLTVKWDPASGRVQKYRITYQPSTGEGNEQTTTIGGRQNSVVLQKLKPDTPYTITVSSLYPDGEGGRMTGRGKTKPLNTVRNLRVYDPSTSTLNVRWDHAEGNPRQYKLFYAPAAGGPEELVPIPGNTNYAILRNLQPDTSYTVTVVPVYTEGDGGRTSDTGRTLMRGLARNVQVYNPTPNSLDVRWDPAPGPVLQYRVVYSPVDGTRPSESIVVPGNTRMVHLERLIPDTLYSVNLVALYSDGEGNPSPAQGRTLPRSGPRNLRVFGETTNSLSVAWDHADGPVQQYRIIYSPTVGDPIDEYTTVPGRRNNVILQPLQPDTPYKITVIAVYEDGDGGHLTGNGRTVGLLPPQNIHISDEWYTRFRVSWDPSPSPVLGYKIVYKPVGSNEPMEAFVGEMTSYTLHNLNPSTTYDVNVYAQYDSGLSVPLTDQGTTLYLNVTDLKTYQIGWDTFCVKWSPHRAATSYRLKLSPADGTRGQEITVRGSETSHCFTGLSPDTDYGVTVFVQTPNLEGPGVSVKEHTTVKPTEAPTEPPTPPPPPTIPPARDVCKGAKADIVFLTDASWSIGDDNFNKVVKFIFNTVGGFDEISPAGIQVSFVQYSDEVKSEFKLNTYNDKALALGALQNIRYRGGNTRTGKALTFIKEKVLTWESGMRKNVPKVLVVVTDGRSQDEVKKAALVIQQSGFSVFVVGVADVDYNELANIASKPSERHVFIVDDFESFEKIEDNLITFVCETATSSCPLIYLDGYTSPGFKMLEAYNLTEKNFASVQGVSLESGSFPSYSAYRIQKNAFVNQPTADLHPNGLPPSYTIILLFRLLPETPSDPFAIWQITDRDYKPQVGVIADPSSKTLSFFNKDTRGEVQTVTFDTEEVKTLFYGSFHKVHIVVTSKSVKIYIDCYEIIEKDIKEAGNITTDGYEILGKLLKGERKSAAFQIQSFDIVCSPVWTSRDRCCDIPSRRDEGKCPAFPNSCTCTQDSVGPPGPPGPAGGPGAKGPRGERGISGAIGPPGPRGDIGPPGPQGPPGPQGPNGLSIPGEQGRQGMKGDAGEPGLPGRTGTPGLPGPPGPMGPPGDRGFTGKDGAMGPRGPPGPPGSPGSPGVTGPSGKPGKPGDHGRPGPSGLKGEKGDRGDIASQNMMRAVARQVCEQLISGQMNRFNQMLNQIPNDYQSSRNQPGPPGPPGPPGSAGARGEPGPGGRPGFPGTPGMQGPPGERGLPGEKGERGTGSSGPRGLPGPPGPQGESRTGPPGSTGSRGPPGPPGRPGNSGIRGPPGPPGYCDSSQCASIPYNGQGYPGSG
UniProt O75122, sequence (O75122 whole entry, looked up): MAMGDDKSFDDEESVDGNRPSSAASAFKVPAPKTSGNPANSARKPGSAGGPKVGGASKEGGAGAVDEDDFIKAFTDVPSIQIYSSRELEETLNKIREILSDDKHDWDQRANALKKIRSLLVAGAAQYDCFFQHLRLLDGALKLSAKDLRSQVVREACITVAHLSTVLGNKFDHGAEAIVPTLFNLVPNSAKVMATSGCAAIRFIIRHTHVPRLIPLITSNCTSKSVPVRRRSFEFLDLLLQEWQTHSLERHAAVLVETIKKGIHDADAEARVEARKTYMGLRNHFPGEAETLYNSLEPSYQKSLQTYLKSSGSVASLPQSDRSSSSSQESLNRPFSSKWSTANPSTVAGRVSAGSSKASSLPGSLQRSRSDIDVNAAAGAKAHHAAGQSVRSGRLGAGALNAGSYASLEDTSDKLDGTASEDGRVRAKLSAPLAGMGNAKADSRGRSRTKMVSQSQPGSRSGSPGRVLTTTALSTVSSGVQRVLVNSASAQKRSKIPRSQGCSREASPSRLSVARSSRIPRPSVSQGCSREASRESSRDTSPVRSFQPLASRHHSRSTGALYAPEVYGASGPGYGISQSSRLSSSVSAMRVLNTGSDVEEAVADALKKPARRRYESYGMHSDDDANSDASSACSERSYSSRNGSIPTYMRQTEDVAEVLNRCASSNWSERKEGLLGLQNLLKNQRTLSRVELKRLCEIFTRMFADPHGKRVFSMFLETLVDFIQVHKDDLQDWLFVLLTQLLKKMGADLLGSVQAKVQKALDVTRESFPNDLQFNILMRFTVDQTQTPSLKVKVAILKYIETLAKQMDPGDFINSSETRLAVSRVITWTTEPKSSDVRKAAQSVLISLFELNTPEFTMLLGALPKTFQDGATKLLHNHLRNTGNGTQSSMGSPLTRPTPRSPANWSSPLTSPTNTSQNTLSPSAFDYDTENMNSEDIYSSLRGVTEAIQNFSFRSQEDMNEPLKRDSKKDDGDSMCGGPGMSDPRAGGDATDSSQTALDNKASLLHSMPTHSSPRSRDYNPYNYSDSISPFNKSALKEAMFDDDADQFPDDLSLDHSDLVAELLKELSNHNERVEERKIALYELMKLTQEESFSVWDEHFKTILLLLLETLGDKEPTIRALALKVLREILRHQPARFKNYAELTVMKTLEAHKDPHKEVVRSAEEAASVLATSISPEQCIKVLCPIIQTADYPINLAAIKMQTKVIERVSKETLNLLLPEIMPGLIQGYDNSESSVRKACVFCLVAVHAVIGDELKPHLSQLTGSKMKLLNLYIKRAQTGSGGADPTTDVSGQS
UniProt Q92989, sequence (Q92989 whole entry, looked up): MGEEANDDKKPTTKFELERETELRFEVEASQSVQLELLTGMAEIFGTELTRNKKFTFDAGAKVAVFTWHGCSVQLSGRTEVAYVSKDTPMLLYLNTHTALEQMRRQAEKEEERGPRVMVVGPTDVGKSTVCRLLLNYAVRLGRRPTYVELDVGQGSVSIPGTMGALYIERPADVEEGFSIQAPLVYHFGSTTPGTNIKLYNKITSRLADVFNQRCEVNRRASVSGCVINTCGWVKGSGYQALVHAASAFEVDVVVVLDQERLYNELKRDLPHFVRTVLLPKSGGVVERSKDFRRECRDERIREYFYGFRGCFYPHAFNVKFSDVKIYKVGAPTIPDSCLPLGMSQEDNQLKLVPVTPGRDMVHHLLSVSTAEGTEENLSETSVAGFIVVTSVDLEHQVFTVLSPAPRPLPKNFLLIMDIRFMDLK
UniProt O15247, sequence (O15247 whole entry, looked up): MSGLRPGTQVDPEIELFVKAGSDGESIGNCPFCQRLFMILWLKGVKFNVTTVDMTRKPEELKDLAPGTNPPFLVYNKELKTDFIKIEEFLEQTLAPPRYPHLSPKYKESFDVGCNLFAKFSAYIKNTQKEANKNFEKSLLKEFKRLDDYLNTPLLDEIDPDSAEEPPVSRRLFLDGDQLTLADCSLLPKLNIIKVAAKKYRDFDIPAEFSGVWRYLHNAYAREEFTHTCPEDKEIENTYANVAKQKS

Target	log2 fold change [1]	log2 fold change [2]	log2 fold change [3]	log2 fold change [4]	log2 fold change [5]	log2 fold change [6]	log2 fold change [7]	log2 fold change [8]	log2 fold change [9]
COL12A1 (UniProt Q99715)	0.72	0.024	-0.224	1.57 (active)	0.005	–	–	–	–
DNM2 isoform 4 (UniProt P50570)	-0.018	-0.143	0.075	-0.08	0.058	0.011	-0.027	-0.07	0.047
CLIC2 (UniProt O15247)	-0.014	0.04	0.018	0.005	0.001	0.004	0.004	-0.01	0.006
CNOT2 (UniProt F8VRS8)	–	-0.001	–	–	–	–	–	–	–
CLUH, A0A494C0R8	0.138	0.002	0	0.016	0.029	0.053	-0.043	-0.128	-0.035
CSNK2A1, A0A2R8Y4D6	0.172	–	–	–	-0.292	–	–	–	–
COPS9 (UniProt Q8WXC6)	-0.059	0.173	–	–	-0.184	0.146	-0.213	–	0.172
DNA2 (UniProt P51530)	–	-0.06	0.002	-0.02	–	0.016	0.029	-0.007	0.001
DDAH1 (UniProt O94760)	-0.016	-0.001	-0.441 (active)	0.137	-0.04	-0.037	-0.045	–	-0.005
CLASP2 isoform 3 (UniProt O75122)	0.004	0.025	-0.008	0.023	0.004	0.019	-0.014	0.019	0.042
CHFR (UniProt Q96EP1)	0.158	-0.047	-0.06	-0.021	0.102	0.007	-0.049	0.003	0.031
CUX1 isoform 2 (UniProt Q13948)	0.07	-0.16	-0.027	0.385	-0.086	-0.069	0.052	–	0.043
CNK3/IPCEF1 isoform 2 (UniProt G9CGD6)	–	-0.096	0.075	–	–	0.215	-0.138	–	0
CLP1 (UniProt Q92989)	0.062	0.012	0.001	-0.02	0.01	0.006	0.003	0.023	-0.037
